In the supplement of paper PMC11732987, “Enantioselective OTUD7B fragment discovery through chemoproteomics screening and high-throughput optimisation” (Communications Chemistry, 2025):

Tests used:
Assay in all cases: log2 ratio of Biotin-Ahx-Ub-VS probe labelling (fragment/DMSO); higher = less target engagement (more negative = stronger competition), active = hit call of the paper (q ≤ 0.05, log2 ratio ≤ -1)
Details in all cases: compound concentration: 200 uM; treatment time: 3 h
[1] = target: USP9X (UniProt Q93008)
Sequence of USP9X (Q93008 whole entry, the tested form may be a part): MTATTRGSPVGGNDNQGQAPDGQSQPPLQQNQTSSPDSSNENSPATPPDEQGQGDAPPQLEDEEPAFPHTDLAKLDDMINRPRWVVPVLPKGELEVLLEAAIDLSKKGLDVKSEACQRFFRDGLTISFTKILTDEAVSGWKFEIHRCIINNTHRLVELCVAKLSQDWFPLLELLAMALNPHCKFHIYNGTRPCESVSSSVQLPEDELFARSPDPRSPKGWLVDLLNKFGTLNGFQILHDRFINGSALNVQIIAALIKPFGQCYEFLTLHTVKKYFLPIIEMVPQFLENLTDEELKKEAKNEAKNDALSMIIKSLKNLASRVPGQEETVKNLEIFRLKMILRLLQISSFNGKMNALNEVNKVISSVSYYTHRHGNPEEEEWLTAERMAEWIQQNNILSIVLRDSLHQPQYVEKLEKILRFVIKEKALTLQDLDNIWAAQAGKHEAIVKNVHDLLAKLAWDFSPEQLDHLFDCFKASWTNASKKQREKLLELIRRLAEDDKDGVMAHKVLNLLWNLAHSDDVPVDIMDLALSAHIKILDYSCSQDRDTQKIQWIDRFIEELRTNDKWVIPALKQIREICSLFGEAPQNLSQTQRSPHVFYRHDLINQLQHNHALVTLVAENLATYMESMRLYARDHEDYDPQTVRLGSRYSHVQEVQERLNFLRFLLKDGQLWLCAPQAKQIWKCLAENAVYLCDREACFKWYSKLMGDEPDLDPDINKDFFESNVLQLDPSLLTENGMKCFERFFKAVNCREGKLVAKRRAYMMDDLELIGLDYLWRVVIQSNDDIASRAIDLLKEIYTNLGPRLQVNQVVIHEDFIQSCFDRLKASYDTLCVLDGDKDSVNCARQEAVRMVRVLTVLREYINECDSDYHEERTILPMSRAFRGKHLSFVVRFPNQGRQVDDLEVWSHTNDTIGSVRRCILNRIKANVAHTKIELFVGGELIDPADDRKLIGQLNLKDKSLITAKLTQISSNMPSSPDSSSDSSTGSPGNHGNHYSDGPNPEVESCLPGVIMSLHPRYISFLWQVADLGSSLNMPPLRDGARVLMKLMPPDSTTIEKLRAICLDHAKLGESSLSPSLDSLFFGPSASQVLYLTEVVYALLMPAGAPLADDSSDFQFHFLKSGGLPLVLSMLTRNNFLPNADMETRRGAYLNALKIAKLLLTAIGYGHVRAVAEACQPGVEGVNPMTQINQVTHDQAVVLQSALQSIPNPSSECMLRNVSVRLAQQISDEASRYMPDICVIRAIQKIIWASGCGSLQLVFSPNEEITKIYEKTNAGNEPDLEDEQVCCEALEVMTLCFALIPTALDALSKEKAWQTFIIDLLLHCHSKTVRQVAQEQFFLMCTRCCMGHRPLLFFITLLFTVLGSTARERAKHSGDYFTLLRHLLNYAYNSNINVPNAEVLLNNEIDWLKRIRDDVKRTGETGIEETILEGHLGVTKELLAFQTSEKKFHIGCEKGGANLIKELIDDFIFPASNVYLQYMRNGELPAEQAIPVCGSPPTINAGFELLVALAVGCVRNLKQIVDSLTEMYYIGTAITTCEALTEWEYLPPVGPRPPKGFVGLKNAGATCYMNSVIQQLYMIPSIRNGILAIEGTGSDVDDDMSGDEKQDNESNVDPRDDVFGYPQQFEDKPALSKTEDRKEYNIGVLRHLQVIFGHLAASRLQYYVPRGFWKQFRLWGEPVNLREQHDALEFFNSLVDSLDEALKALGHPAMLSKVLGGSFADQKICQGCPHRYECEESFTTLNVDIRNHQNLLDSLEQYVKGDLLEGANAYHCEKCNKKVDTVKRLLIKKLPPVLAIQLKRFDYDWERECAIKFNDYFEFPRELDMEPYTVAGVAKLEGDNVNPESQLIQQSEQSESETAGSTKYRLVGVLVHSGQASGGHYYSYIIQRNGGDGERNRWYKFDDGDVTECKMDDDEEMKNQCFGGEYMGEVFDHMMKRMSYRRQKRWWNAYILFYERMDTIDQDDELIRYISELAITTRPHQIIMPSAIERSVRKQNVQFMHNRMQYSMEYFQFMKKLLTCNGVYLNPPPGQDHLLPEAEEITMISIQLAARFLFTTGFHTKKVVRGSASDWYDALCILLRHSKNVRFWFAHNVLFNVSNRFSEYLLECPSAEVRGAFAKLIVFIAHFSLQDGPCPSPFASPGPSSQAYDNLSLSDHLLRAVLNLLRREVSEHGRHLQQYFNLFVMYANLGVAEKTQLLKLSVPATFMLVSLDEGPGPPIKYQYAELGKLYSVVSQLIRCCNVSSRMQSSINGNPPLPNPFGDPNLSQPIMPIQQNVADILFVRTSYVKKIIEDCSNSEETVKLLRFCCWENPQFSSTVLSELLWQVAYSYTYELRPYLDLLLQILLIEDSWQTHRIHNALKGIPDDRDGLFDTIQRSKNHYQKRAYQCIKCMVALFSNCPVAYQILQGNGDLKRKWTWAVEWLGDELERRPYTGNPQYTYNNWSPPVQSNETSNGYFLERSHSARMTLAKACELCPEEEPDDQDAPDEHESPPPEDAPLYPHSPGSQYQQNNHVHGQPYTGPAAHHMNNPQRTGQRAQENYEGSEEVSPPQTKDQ
How it was run: (§1)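 Labelled DUBs from HEK293T lysate were NeutrAvidin-enriched, digested with LysC and trypsin, and run by diaPASEF LC-MS/MS. Before that, each 495 µg sample in Tris/CHAPS/IGEPAL buffer with protease inhibitors was treated in triplicate with fragment at 200 µM or vehicle for 3 h, then with Biotin-Ahx-Ub-VS at 0.5 µM final for 1 h. Values are average log2 ratios of fragment over vehicle by unpaired t-test, based on global-median-normalised Spectronaut label-free quantities from proteins with ≥2 unique peptides.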

[2] = target: UniProt O00487
How it was run: as §1

[3] = target: UniProt O00507
Sequence of UniProt O00507 (O00507 whole entry): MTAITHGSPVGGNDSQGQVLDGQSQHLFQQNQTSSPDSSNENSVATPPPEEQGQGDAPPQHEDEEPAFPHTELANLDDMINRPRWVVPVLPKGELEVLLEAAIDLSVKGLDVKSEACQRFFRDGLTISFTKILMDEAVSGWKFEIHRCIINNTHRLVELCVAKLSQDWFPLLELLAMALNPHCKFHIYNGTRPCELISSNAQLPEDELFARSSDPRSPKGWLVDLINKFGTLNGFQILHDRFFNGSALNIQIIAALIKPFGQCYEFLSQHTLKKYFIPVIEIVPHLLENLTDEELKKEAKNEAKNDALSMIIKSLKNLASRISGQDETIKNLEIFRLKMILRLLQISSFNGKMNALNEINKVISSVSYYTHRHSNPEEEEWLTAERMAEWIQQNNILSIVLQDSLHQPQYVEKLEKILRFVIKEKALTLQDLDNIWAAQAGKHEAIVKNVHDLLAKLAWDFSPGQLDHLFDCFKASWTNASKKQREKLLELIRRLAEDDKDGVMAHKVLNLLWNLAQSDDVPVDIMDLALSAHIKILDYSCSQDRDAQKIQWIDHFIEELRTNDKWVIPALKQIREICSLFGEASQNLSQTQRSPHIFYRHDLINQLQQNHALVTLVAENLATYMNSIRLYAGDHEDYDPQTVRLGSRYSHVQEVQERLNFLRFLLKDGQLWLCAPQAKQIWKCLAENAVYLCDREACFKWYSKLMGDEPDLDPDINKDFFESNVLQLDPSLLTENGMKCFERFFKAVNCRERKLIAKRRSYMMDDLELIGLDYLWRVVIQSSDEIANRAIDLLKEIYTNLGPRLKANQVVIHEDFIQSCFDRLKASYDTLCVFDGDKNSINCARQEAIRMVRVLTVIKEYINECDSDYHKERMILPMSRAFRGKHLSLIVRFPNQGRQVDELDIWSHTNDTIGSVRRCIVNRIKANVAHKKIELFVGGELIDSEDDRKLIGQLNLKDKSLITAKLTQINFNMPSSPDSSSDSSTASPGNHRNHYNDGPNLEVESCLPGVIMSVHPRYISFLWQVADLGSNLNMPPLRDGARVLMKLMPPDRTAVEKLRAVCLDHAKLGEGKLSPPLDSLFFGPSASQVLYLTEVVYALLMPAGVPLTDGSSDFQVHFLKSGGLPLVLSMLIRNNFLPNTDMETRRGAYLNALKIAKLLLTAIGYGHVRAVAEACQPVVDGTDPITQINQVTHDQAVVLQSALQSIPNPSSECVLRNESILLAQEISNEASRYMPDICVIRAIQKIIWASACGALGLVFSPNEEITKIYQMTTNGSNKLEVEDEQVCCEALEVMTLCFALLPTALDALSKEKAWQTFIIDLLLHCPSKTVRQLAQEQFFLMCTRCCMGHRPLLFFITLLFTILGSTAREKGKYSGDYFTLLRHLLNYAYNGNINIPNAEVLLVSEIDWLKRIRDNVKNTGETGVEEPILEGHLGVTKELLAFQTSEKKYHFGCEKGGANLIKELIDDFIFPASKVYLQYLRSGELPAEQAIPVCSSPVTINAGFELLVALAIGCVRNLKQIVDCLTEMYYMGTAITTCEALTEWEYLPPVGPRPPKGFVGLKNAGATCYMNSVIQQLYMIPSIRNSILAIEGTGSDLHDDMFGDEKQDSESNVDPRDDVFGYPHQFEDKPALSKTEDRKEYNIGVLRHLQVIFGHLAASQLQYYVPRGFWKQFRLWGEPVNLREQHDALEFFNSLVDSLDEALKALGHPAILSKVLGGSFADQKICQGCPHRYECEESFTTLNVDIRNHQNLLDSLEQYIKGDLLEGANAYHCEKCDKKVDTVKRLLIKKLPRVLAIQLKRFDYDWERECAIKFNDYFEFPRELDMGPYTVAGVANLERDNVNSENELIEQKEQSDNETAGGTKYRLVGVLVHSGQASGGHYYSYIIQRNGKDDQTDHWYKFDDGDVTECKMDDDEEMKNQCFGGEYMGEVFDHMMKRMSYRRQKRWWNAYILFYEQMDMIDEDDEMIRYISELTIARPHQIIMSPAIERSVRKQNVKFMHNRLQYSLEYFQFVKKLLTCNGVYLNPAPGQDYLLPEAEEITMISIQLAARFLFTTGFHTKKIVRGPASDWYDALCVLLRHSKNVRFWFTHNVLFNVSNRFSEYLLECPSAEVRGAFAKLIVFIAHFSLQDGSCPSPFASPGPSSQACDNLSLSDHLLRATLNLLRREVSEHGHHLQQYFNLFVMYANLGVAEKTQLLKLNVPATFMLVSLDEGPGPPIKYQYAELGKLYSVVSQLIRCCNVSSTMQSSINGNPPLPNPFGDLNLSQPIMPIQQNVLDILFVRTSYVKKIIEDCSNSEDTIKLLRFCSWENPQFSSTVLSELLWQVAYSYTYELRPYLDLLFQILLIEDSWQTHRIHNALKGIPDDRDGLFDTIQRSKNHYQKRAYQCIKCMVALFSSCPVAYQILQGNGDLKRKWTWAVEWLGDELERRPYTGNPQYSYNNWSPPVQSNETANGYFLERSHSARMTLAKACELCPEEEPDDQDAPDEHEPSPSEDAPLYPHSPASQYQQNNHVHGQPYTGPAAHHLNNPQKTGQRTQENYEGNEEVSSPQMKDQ
How it was run: as §1

[4] = target: UniProt P51784
How it was run: as §1

[5] = target: T1, UniProt Q5T2D3
T1 sequence (whole entry): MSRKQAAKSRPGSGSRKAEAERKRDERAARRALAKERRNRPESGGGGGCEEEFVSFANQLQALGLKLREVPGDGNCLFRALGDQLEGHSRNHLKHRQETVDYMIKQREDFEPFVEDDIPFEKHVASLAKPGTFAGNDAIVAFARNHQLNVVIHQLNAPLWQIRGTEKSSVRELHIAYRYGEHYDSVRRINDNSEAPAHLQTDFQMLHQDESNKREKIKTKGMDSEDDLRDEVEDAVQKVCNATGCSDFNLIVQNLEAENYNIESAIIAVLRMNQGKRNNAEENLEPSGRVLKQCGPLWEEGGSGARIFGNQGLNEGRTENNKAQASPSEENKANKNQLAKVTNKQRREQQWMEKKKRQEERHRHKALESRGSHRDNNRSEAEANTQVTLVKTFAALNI
How it was run: as §1

[6] = target: T2, UniProt Q8TE49
T2 sequence (whole entry): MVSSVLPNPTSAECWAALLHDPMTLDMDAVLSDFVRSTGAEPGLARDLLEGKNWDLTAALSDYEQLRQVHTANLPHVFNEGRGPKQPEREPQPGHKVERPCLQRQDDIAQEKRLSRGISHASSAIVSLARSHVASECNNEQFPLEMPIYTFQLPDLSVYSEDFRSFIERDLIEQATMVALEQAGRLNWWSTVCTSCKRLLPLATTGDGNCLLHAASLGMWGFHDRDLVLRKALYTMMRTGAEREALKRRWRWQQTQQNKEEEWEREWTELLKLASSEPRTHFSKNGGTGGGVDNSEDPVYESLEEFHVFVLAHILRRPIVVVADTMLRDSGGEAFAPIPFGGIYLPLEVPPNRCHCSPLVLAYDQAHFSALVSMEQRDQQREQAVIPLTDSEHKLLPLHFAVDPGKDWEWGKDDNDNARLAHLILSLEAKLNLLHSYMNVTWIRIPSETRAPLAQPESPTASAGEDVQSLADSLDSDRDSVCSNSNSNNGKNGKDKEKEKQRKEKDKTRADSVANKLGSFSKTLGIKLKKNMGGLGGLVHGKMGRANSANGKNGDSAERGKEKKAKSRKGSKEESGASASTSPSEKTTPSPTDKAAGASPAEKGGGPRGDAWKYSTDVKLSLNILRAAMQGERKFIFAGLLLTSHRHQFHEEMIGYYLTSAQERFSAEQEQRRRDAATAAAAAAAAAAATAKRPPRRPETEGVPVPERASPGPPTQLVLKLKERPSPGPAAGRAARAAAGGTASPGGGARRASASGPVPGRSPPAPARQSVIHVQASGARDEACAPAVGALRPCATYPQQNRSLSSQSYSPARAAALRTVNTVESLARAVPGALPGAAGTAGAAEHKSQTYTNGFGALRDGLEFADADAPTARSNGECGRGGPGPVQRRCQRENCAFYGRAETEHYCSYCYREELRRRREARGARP
How it was run: as §1

[7] = target: T3, UniProt Q9P2H5
T3 sequence (whole entry): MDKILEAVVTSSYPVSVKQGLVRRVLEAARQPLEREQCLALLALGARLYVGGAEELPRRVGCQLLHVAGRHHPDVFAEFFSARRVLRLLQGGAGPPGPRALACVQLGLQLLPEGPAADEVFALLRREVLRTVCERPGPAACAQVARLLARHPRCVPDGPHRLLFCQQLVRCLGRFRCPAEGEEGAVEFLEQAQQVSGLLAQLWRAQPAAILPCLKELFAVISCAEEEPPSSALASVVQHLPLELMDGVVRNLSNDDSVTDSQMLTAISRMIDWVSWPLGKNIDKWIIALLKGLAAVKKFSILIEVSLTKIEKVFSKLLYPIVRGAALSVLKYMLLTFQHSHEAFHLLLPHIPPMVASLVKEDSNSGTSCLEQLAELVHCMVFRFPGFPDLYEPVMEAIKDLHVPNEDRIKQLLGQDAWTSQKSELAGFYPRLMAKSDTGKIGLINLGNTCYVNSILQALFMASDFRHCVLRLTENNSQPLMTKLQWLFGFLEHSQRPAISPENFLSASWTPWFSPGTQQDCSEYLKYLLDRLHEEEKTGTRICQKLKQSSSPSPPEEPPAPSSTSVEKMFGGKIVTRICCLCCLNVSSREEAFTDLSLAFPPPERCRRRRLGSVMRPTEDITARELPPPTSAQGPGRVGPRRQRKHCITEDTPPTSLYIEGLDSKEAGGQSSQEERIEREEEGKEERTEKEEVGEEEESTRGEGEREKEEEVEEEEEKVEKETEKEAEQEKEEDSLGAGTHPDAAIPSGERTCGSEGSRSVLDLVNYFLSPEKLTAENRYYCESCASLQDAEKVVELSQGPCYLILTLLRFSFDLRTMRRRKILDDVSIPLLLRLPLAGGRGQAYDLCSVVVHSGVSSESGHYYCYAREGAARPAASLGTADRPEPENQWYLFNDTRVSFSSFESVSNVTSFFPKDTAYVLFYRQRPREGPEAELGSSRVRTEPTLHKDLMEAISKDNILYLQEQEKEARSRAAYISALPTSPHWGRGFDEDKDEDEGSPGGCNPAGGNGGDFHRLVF
How it was run: as §1

[8] = target: T4, UniProt Q9UGI0
T4 sequence (whole entry): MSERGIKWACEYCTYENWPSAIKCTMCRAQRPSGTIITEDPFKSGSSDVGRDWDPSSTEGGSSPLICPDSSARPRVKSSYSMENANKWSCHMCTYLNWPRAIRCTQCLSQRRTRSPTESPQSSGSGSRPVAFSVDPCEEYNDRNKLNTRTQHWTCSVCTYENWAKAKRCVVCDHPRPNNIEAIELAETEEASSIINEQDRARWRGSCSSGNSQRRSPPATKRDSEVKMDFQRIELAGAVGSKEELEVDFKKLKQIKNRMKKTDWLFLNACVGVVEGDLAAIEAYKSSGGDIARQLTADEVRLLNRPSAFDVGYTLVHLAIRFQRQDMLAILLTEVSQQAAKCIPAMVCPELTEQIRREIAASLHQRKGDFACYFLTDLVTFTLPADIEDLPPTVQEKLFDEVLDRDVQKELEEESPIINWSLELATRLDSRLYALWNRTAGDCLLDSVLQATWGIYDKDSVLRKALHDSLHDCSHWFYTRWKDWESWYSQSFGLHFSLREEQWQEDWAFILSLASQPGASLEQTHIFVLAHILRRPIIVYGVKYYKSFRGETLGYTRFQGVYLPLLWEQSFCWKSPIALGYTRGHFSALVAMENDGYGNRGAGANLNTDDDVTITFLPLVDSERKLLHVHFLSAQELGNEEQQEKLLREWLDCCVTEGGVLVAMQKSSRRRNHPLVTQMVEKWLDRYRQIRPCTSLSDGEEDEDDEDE
How it was run: as §1

[9] = target: T5, YOD1 (UniProt Q5VVQ6)
T5 sequence (whole entry): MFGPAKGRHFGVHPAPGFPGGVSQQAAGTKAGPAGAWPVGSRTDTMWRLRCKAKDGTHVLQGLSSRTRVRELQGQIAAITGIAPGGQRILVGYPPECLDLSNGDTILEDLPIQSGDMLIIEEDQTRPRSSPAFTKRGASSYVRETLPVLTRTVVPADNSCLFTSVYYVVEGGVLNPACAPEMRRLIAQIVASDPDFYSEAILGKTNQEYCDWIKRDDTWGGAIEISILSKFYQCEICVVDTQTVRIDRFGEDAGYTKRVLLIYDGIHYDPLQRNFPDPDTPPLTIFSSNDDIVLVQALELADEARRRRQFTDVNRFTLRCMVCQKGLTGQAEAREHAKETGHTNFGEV
How it was run: as §1

Measured: log2 ratio of Biotin-Ahx-Ub-VS probe labelling

COc1cccc(CN(C)C(=O)CCl)c1
inactive: [1] 0.0455 | [2] 0.0127 | [3] -0.462 | [4] -0.179 | [5] -0.0411 | [6] -0.149 | [7] 0.258 | [9] 0.0172
active: [8] -1.23
